In the library only some 0.92% were active in any assay of this set; here they are far more common.
LAP4-GFP MLPCN: modulators of TOR pathway LAP4-GFP in S. cerevisiae. S. cerevisiae LAP4-GFP multiplex, flow cytometry GFP, 3 h; median GFP as percent of DMSO wells. AID 2023. GFP response vs DMSO, % at 10 µM. actives 0.34% (n = 320,000);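 active = GFP response vs DMSO above a set limit, about the screen mean plus 3 SD, cut at about 150% in these data; inconclusive = under 70 cell events counted for the yeast strain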
RPL19A-GFP yeast: modulators of TOR pathway RPL19A-GFP in S. cerevisiae; S. cerevisiae RPL19A-GFP strain, flow cytometry, 3 h; active compounds read low; percent response vs DMSO, % at 10 µM; actives 0.3% (n = 330,000);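 active = percent response vs DMSO below 50%; inconclusive = fewer than 70 events counted for the yeast strain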;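 note: median channel GFP fluorescence of the barcoded RPL19A-GFP strain; ratio of sample median GFP to plate DMSO average so 100% = DMSO; lower means less RPL19A-GFP as with rapamycin TOR inhibition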
CIT2 TOR yeast: yeast TOR pathway CIT2-GFP modulation; S. cerevisiae CIT2-GFP strain, flow cytometry, 3 h; 100 means same as DMSO wells; GFP response vs DMSO, % at 10 µM; actives 0.065% (n = 320,000);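 active = GFP response relative to DMSO above a set limit, near the screen mean plus 3 SD, cut at about 150% in these data; inconclusive = Fewer than 70 cells measured for a yeast strain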;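 note: ratio of well median GFP fluorescence to mean of DMSO wells on the plate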
AGP1-GFP MLPCN: yeast TOR pathway AGP1-GFP modulation. GFP response vs DMSO, % at 10 µM. S. cerevisiae AGP1-GFP multiplex flow cytometry, 3 h; GFP as percent of DMSO wells. actives 0.02% (n = 320,000);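 active = GFP response relative to DMSO above a set limit, near screen average plus 3 SD, cut at about 150% in these data; inconclusive = fewer than 70 cells counted for the yeast strain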;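 note: median GFP channel fluorescence of the gated AGP1 strain per well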
MEP2 TOR yeast: yeast TOR pathway MEP2-GFP modulation; GFP response vs DMSO, % at 10 µM; actives 0.51% (n = 330,000); S. cerevisiae MEP2-GFP strain, flow cytometry GFP, 3 h; 100% = DMSO control level;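 active = GFP response versus DMSO above a set limit, roughly screen mean plus 3 SD, cut at about 180% in these data; inconclusive = fewer than 70 cells counted for a yeast strain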;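 note: median GFP fluorescence of the barcode-gated MEP2-GFP cells per well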
LAP4-GFP pick2: yeast LAP4-GFP modulation, second cherry pick; shares compounds with LAP4-GFP MLPCN; S. cerevisiae LAP4-GFP strain, flow cytometry GFP, 3 h; GFP response vs DMSO, % at 10 µM; actives 20% (n = 590);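 active = GFP signal as percent of the solvent control above about 150%, meaning raised reporter expression, limit read from the data; inconclusive = fewer than 70 cells counted in the well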;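 note: ratio of well median GFP fluorescence to plate DMSO mean so 100% = DMSO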
MEP2-GFP pick2: yeast MEP2-GFP modulation, second cherry pick | shares compounds with LAP4-GFP MLPCN | S. cerevisiae MEP2-GFP strain, flow cytometry GFP, 3 h | GFP response vs DMSO, % at 10 µM | actives 10% (n = 590) | AID 2622;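 active = GFP signal above 150% of the solvent control wells, that is a rise of more than half; inconclusive = fewer than 70 yeast cells counted in the well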;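 note: median channel GFP fluorescence of all gated yeast cells per well; ratio of median GFP to plate DMSO average so 100% = DMSO level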
RPL19A-GFP pick2: reconfirmed modulator of RPL19A-GFP TOR reporter in yeast; shares compounds with LAP4-GFP MLPCN; S. cerevisiae RPL19A-GFP strain, flow cytometry GFP, 3 h; active compounds read low; 100% means same as DMSO wells; GFP response vs DMSO, % at 10 µM; actives 3% (n = 590);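 active = under 65% GFP response relative to DMSO; inconclusive = yeast strain with under 70 measured events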;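 note: median GFP channel fluorescence per well over the all cells gate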
CIT2-GFP pick2: reconfirmed modulator of CIT2-GFP TOR reporter in yeast. shares compounds with LAP4-GFP MLPCN. S. cerevisiae CIT2-GFP strain, flow cytometry GFP, 3 h; DMSO control wells read 100%. actives 8% (n = 590). AID 2624. GFP response vs DMSO, % at 10 µM;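 active = GFP response vs DMSO above about 150%, limit read from the data; inconclusive = fewer than 70 events counted for a yeast strain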;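 note: median green fluorescence per well over all gated yeast cells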
AGP1-GFP pick2: yeast AGP1-GFP TOR reporter modulation, second cherry pick. shares compounds with LAP4-GFP MLPCN. S. cerevisiae AGP1-GFP strain, flow cytometry GFP, 3 h. percent response vs DMSO, % at 10 µM. 590 tested, under 10 active;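 active = over 150 percent of DMSO response; inconclusive = yeast strain measured with under 70 events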;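 note: median GFP channel fluorescence over all cells without mother daughter split; sample median GFP divided by mean DMSO control so 100% equals DMSO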
s288c autofluor: counter-screen for compound autofluorescence in yeast s288c cells; 610 tested, under 10 active; fluorescence change (kMESF span) at 33 µM; AID 2757; S. cerevisiae s288c, 520 nm autofluorescence, flow cytometry, 3 h; active compounds read high; zero means same as solvent-only cells; shares compounds with LAP4-GFP MLPCN;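 active = fluorescence span over the dose series, or activity score, above about 33, limit read from the data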
Yeast autofl DR: counter-screen for autofluorescence of TOR hits in yeast s288c; AID 488829; fluorescence change (span) at 33 µM; shares compounds with LAP4-GFP MLPCN; 110 tested, under 10 active; S. cerevisiae s288c parental, compound autofluorescence, flow cytometry, 3 h;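 active = fluorescence change span, or the activity score built from it, above 25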
TORC1 bypass: stops wildtype yeast growth while TORC1 bypass cells still grow; growth rating (0-3) at 30 µM; AID 504456; shares compounds with LAP4-GFP MLPCN; 120 tested, under 10 active; S. cerevisiae BY4741 spot growth rating, 48-72 h; active compounds read low;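 active = growth rating at most 1 for wild type yeast while the TORC1 bypass strain still grows fully, rated 3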
* = called active by the depositor; u = inconclusive; x = not tested or not shown; [ ] = dose if it differs, or a comment.

SMILES | LAP4-GFP MLPCN | RPL19A-GFP yeast | CIT2 TOR yeast | AGP1-GFP MLPCN | MEP2 TOR yeast | LAP4-GFP pick2 | MEP2-GFP pick2 | RPL19A-GFP pick2 | CIT2-GFP pick2 | AGP1-GFP pick2 | s288c autofluor | others
CSc1ccccc1C(=O)OCC(=O)N1CCCC1=O | 104 | 99 | 96 | 105 | 107 | x | x | x | x | x | x
CC(=O)Nc1nc2ccc(-c3nc4ccccc4o3)cc2s1 | 130 | 95 | 83 | 76 | 100 | x | x | x | x | x | x
CCC(=O)Nc1cccc(NC(=O)c2ccccc2Br)c1 | 99 | 108 | 105 | 108 | 108 | x | x | x | x | x | x
CC(C)c1cc(-c2cc(C(=O)Nc3ccccc3)on2)nc(NC2CCCC2)n1 | 110 | 97 | 88 | 88 | 90 | 101 | 105 | 99 | 89 | 99 | x
CC(C)(C)C(=O)NC(=S)NNC(=O)c1sc2ccccc2c1Cl | 233* | 82 | 95 | 101 | 118 | x | x | x | x | x | 0
O=C(NC(=S)NNC(=O)c1cnccn1)c1ccc(Cl)cc1 | 181* | 112 | 102 | 109 | 117 | x | x | x | x | x | 2
Cc1ccc(O)c(N=Nc2nccs2)c1 | 171* | 89 | 75 | 75 | 100 | 227* | 141 | 101 | 132 | 95 | 0.61
COc1cc(/C=N/NC(=O)c2ccoc2C)ccc1O | 77 | 102 | 103 | 35 | 116 | x | x | x | x | x | x
O=C(NCCCN1CCCC1=O)c1cccc(C(F)(F)F)c1 | 95 | 100 | 95 | 96 | 100 | x | x | x | x | x | x
COc1ccccc1[C@]1(C)ON(c2ccccc2C(F)(F)F)C1=O | 156* | 92 | 89 | 87 | 89 | 150* | 110 | 100 | 107 | 100 | 0.3
CCN(CC)C(=O)Oc1ccnc2cc(Cl)ccc12 | 109 | 97 | 96 | 124 | 123 | 100 | 198* | 105 | 90 | 148 | 0.1 | Yeast autofl DR=0.08;TORC1 bypass=3
CNc1nc(N)c([N+](=O)[O-])c(Nc2cccc(Cl)c2)n1 | 114 | 93 | 121 | 96 | 109 | x | x | x | x | x | x | Yeast autofl DR=0.36;TORC1 bypass=3
CCOC(=O)C1(CC)NC(c2ccco2)C2C(=O)N(c3ccc(C)cc3)C(=O)C21 (stereo unspecified) | 92 | 98 | 94 | 99 | 97 | x | x | x | x | x | x
CCN(CC)c1ccc(C(=O)O)cc1 | 99 | 98 | 97 | 93 | 96 | x | x | x | x | x | x
NCc1cc2c3c(c1)CCCN3CCC2 | 102 | 102 | 120 | 102 | 106 | x | x | x | x | x | x
COc1ccc(C(=O)NCC(C)C)c(OC)c1 | 93 | 95 | 98 | 109 | 110 | x | x | x | x | x | x
COCCCNC(=O)C(=O)NCC1CCCN1S(=O)(=O)c1cccs1 (stereo unspecified) | 205* | 77 | 67 | 100 | 106 | 101 | 103 | 101 | 101 | 99 | x
COc1ccc(C(=O)NNC(=S)NC(=O)/C=C/c2cccs2)cc1 | 186* | 98 | 101 | 133 | 109 | x | x | x | x | x | 0.82 | Yeast autofl DR=0.21;TORC1 bypass=3
COc1cc(C(=O)COC(=O)c2ccco2)cc(OC)c1OC | 186* | 76 | 77 | 110 | 105 | 102 | 105 | 99 | 104 | 102 | x
O=C(c1ccco1)N1CCN(Cc2nc3cc(Cl)ccc3c(=O)[nH]2)CC1 | 97 | 95 | 100 | 100 | 101 | x | x | x | x | x | x
C=C1C(=O)O[C@@H]2[C@H]1[C@@H](OC(=O)/C(C)=C/C)C/C(C)=C\C(=O)/C=C(\C)[C@@H]2O | 103 | 106 | 78 | 84 | 102 | x | x | x | x | x | x
O=C1c2sc3nc4ccccc4n3c2C(=O)N1c1ccccc1Cl | 192* | 66 | 84 | 81 | 99 | 138 | 158* | 75 | 104 | 81 | 1.9
COc1ccc(NC(=O)CC(=O)Nc2ccc(OC)cc2OC)c(OC)c1 | 104 | 103 | 105 | 105 | 105 | x | x | x | x | x | x
COc1cc(S(=O)(=O)N(C)C)ccc1F | 99 | 102 | 96 | 102 | 103 | x | x | x | x | x | x
CCS(=O)(=O)C1=NN2C(=N)/C(=C\c3ccc(OC(=O)c4ccco4)c(Br)c3)C(=O)N=C2S1 | 97 | 106 | 111 | 114 | 102 | x | x | x | x | x | x
SMILES | LAP4-GFP MLPCN | RPL19A-GFP yeast | CIT2 TOR yeast | AGP1-GFP MLPCN | MEP2 TOR yeast | LAP4-GFP pick2 | MEP2-GFP pick2 | RPL19A-GFP pick2 | CIT2-GFP pick2 | AGP1-GFP pick2 | s288c autofluor | others
COc1ccc(CCN2CC(C(=O)NCCc3ccccc3C)CCC2=O)cc1 (stereo unspecified) | 92 | 97 | 107 | 101 | 102 | x | x | x | x | x | x
Cc1ccc(/C=C2\SC(=S)N(Cc3ccccc3)C2=O)o1 | 156* | 97 | 95 | 86 | 107 | 152* | 123 | 106 | 120 | 99 | 1.3
CC(C)CCNC(=O)C1CC(c2ccccc2C(F)(F)F)=NO1 (stereo unspecified) | 100 | 103 | 107 | 88 | 88 | x | x | x | x | x | x
Clc1cnc(N/N=C/c2ccco2)c(Cl)c1 | 102 | 105 | 102 | 105 | 98 | x | x | x | x | x | x
CN(C(=O)CC(NC(=O)c1ccccc1Cl)c1ccccc1)c1ccccc1 (stereo unspecified) | 74 | 100 | 107 | 87 | 96 | x | x | x | x | x | x
COc1ccc(NC(=O)C2CCN(S(=O)(=O)c3cccc4nonc34)CC2)cc1 | 104 | 101 | 104 | 103 | 115 | x | x | x | x | x | x
O=S(=O)(c1ccccc1)N1N=C(c2cccs2)CC1c1cccc(O)c1 (stereo unspecified) | 99 | 108 | 157* | 108 | 128 | 99 | 96 | 99 | 107 | 101 | x
C/C(=N\NC(=O)c1c(Cl)cnn1C)c1ccc(NC(=O)c2ccc(Br)o2)cc1 | 84 | 108 | 98 | 91 | 99 | x | x | x | x | x | x
Brc1ccc(Oc2nsnc2N2CCOCC2)cc1 | 95 | 100 | 82 | 27 | 180* | 96 | 103 | 102 | 104 | 97 | x
CCN1/C(=C/C=C/c2sc3ccccc3[n+]2CC)Sc2ccccc21 | 160* | 87 | 72 | 93 | 103 | 200* | 117 | 76 | 127 | 105 | 0.6

Screens as filed in PubChem.
